Data published in PubChem BioAssay AID1347142 (National Center for Advancing Translational Sciences (NCATS), 2019).
Inconclusive results are not listed. Calls of active or inactive are those of the source. Calls follow the shape of the dose curve; as a rule, active = well fitted inhibition curve with a large enough effect; inconclusive = small, poorly fitted or top-dose-only effect; inactive = no such curve, though single readings can be large or run the other way.

Target: N-terminal Xaa-Pro-Lys N-methyltransferase 1 (Homo sapiens) (UniProt Q9BV86)
Test: qHTS Assay for Inhibitors of N-terminal methyltransferase 1 (NTMT1): ThioGlo3 Assay Confirmatory Screen, Round 1.
Conditions: NTMT1 SAHH-coupled ThioGlo3 fluorescence, 30 min; series mostly up to 56.8 µM; activity change, negative = inhibition: at the top concentration
Excerpt: Assay Submitter (PI): Rong Huang Ph.D, Purdue University, West Lafayette, IN 47907 The N-terminal methytransferase 1 is the first methyltransferase that methylates protein alpha-N-amines and plays an important role in regulating cell mitosis, chromatin interactions and DNA repair. It is observed to be over-expressed in various cancer patient tissues like malignant melanoma and colorectal cancer tissues. Knockdown of NTMT1 in cancer cells causes cell mitotic defects and enhances sensitivity to DNA damaging chemotherapeutics. […] These critical cellular processes in which NTMT1 is implicated, coupled with emerging links to cellular dysfunction, strengthen the inference that NTMT1 is a compelling novel anticancer target. Progress have been made in understanding the molecular properties of NTMT1 and the biological consequences of protein alpha-N-terminal methylation, but there are no specific small molecule probes available for NTMT1 to fully characterize its MTase activity. To address this unmet need, a panel of assay is created and established to enable quantitative high-throughput screening (qHTS) for novel, potent, and selective small molecule NTMT1 inhibitors. Two orthogonal qHTS that use different reagents (ThioGlo vs. MTaseGlo) are developed for primary robotic screening against the NCATS chemical library of more than 400,000 small molecules. Identified inhibitors are reacquired, validated, and further characterized. […] Early Translation Branch (ETB) National Center for Advancing Translational Sciences (NCATS) National Institute of Health (NIH)
Materials: NTMT1 enzyme, substrate SPKRIA, control peptide RCC1-6 is provided by the Huang laboratory. ThioGlo3 Assay: In brief, 125nM NTMT1 enzyme was dispensed into a 1536-well assay plate with Aurora Discovery BioRAPTR Flying Reagent Dispenser (FRD, Beckton-Dickenson). Compounds (at various concentration) or 1uM RCC1-6 (SPKRIA) control were transferred to the assay plate using the Kalypsys 1536-pintool apparatus. After 1 min of room temperature incubation, 1uL of substrate (100uM SAM, 10uM SAHH, 15uM ThioGlo3) was added to the wells bringing the final assay volume to 4uL. Initial (background) fluorescence readout (EX: 340nm, EM: 450nm) was then detected using the PerkinElmer ViewLux microplate imager and a final fluorescence readout was taken after 30 min of room temperature incubation. The data was normalized to the background fluorescence.
Also: nearly all actives have a fitted effect of over 80% in size.
For activity change, negative = inhibition in this document: 0% is about no effect.
Potency is read from the fitted curve at half-maximal effect.

Chain of N-terminal Xaa-Pro-Lys N-methyltransferase 1 (Homo sapiens) (Q9BV86 whole entry, looked up): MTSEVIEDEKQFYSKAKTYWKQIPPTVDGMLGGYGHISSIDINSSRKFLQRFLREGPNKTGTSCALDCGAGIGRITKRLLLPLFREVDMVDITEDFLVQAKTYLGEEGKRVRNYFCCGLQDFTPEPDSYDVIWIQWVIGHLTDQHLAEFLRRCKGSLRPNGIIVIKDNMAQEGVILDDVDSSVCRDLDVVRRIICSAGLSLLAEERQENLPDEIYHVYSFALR

| Structure (SMILES) | Potency | activity change, negative = inhibition |
| --- | --- | --- |
| COc1cc2nc(N3CCCN(C)CC3)nc(N(C)C3CCN(C)CC3)c2cc1OC | 24.1 µM (active) | – |
| Nc1ncnc2c1ncn2[C@@H]1O[C@@H]2COP(O)(=S)O[C@H]2[C@H]1O (stereo partly drawn) | – | 14.1% (inactive) |
| Nc1ncnc2c1nc(Sc1ccc(Cl)cc1)n2[C@@H]1O[C@@H]2COP(O)(=S)O[C@H]2[C@H]1O (stereo partly drawn) | – | -0.802% (inactive) |
| Nc1ncnc2c1ncn2[C@@H]1O[C@H](COP(=O)(O)CP(=O)(O)O)[C@@H](O)[C@H]1O | – | -1.6% (inactive) |
| CCNC(=O)[C@H]1O[C@@H](n2cnc3c(N)ncnc32)[C@H](O)C1O (stereo partly drawn) | – | 22.9% (inactive) |
| Nc1ncnc2c1ncn2[C@@H]1O[C@@H]2CO[P@](=O)(S)O[C@H]2[C@H]1O | – | -24.5% (inactive) |
| CCN(CC)c1ncnc2c1ncn2[C@@H]1O[C@H](COP(=O)(O)OP(=O)(O)C(Br)(Br)P(=O)(O)O)[C@@H](O)[C@H]1O | – | -7.79% (inactive) |
| Nc1ncnc2c1ncn2[C@@H]1O[C@H](COP(=O)(O)OP(=O)(O)OP(=O)(O)O)[C@H]2OC3(O[C@H]21)C([N+](=O)[O-])=CC(=[N+]([O-])[O-])C=C3[N+](=O)[O-] (stereo partly drawn) | – | 1.18% (inactive) |
